Inhibition data for 83 compounds are collected here from PubChem BioAssay AID2661 (Broad Institute, 2010).

The inhibition is the drop in the measured response relative to a control, in per cent.

Each structure is given as a SMILES string. The whole screen tested about 320,000 compounds, of which about 240 (0.075%) were called active.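 How the source made its calls: active means inhibition at or above 25%, using the most active replicate where run in duplicate; inactive means inhibition below 25%.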 The entries come from a sample that favours actives as a whole.

In this assay the target is Serine/threonine-protein kinase 33 (Homo sapiens) (UniProt Q9BYT3). Put plainly: STK33 phosphorylation of MBP blockers – biochemical, ADP-Glo luminescence, homogeneous, cell-free, primary screen (AID 2661). The settings on record: purified STK33, MBP phosphorylation, at 10 µM, stronger effect = higher value. On the technique in general: In ADP-Glo the light output rises with the ADP produced.
Sequence of Serine/threonine-protein kinase 33 (Homo sapiens) (Q9BYT3 whole entry, looked up): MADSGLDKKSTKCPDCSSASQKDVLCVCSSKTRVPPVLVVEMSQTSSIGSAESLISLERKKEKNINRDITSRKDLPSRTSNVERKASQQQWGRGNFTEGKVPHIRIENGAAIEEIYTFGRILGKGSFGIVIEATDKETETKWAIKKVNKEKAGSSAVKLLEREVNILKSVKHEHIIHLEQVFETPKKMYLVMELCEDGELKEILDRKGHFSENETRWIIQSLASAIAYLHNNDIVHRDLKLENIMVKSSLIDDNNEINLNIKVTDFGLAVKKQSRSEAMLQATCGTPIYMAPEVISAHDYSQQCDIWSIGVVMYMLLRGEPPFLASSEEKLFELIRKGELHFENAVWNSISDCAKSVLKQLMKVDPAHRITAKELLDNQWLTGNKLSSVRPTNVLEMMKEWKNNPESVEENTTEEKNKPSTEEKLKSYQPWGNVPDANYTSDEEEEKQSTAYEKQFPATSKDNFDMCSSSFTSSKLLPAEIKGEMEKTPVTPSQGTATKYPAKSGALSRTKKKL
In the case of `N=c1c2c(-c3ccccc3)c(-c3ccccc3)oc2ncn1Cc1ccco1`, the inhibition is 29.3% (active).
`O=C(COc1ccc(Br)cc1F)NCC1(N2CCCCC2)CCCCC1`: the inhibition was -1.07% (inactive).
The result for `COc1cc(/C=C/C(=O)OCC(=O)NCCCc2ccccc2)ccc1O` reads -0.517% (inactive); that for `O=C1CC2(CCCC2)C(=O)N1CN1CCN(S(=O)(=O)c2ccc(F)cc2F)CC1`, 0.0533% (inactive); that for `Oc1ccc(N=Cc2sc3ccccc3c2Cl)cc1`, 1.25% (inactive).
The result for `O=C(Nc1nnc(-c2ccccc2)o1)c1cccc(S(=O)(=O)N2CCOCC2)c1` reads -0.807% (inactive).
`Cc1noc(C)c1NC(=O)Nc1ccc2c(c1)C(=O)N([C@H](C)CO)C[C@H](C)[C@@H](CN(C)S(=O)(=O)c1cn(C)cn1)O2`: the inhibition was -0.91% (inactive).
The same measure for `O=C1CCC/C=C\C[C@@H](CC(=O)N(CCO)Cc2ccccc2)C(=O)NCCO1`: -0.894% (inactive); for `CC(C#N)OC(=O)c1cccnc1SCC(=O)Nc1ccc2c(c1)OCO2` (stereo not drawn): 0.605% (inactive).
The result for `O=C1COc2ccc(C(=O)COC(=O)c3ccccc3Cl)cc2N1` reads -0.902% (inactive); that for `O=C(Nc1ccccc1-c1ccccc1)c1cccs1`, 4.17% (inactive).
The same measure for `COc1cccc2sc3cc(NCC[C@@H]4CCCN4C)ccc3c(=O)c12`: 4.13% (inactive); for `O=C(C[C@H]1C/C=C\C[C@@H](NC(=O)OCC2c3ccccc3-c3ccccc32)C(=O)O[C@@H](c2ccccc2)CNC1=O)N[C@H](CO)Cc1ccccc1`: 0.211% (inactive).
With `NS(=O)(=O)c1ccc(CNC(=S)NC(=O)c2ccco2)cc1`, the inhibition was -0.0738% (inactive).
The result for `CCOC(=O)COc1cc(O)c2c(=O)cc(-c3ccccc3)oc2c1` reads 1.27% (inactive); that for `O=C1N=C(N2CCCC2)S/C1=C\c1cccc(Br)c1`, -0.704% (inactive).
Turning to `CC(=NNC(=O)c1ccc2nc[nH]c2c1)c1ccc(Br)cc1`, the inhibition is -0.319% (inactive).
The result for `CCn1c(/C=C/c2ccc([N+](=O)[O-])o2)nc2ccccc2c1=O` reads 84.6% (active).
For `O=C(CN1C(=O)NC2(CCCCCCC2)C1=O)NCc1ccc(F)cc1`, the inhibition is 0.305% (inactive).
Consider `O=C(COC(=O)c1cccnc1Cl)NC(=O)NC1CCCCC1`, for which the inhibition is -0.374% (inactive).
The result for `Cc1ccc(C)c(NC(=O)CN(C)C(=O)COc2ccc3ccccc3c2)c1` reads -0.402% (inactive).
The result for `COc1c(O)cc2oc(-c3ccc(O)c(O)c3)cc(=O)c2c1O` reads 44.2% (active).
The same measure for `O=C(Cn1cnc2c(OCc3ccccc3)ncnc21)NCc1nc2ccccc2[nH]1`: 0.0433% (inactive); for `COc1ccccc1N(CC(=O)Nc1ccc(C)cc1Cl)S(=O)(=O)c1cccs1`: -0.284% (inactive).
Turning to `CCN(C[C@H]1N[C@@](CC)(C(=O)OC)[C@H]2C(=O)N(C)C(=O)[C@@H]12)C(=O)Nc1ccc(F)cc1`, the inhibition is -1.58% (inactive).
The result for `CC(OC(=O)c1ccc(Cl)cc1O)C(=O)NCCC1=CCCCC1` (stereo not drawn) reads -0.652% (inactive); that for `C[C@H]1COC(=O)[C@H](CC(=O)OC(C)(C)C)C/C=C\C[C@@H](CC(=O)N[C@H](CO)Cc2ccccc2)C(=O)N1`, 0.871% (inactive).
The same measure for `O=C(COC(=O)c1n[nH]c2ccccc12)Nc1ccccc1Br`: -1.11% (inactive).
The same measure for `C=CCC[C@@H](Cc1ccc(F)cc1)C(=O)OC[C@H](Cc1c[nH]c2ccccc12)NC(=O)[C@@H](CC=C)CC(=O)N(CCO)Cc1ccccc1`: -0.461% (inactive).
In the case of `COc1ccccc1C(=O)COC(=O)COc1ccc(C#N)cc1`, the inhibition is 5.03% (inactive).
As for `COc1ccc(S(=O)(=O)N2CCOCC2)cc1NC(=O)CSc1nnc(NC2CC2)s1`, the inhibition is -0.646% (inactive).
The same measure for `O=C(CCc1ccc(S(=O)(=O)N2CCOCC2)cc1)OCC(=O)c1ccc(Br)cc1`: 2.88% (inactive).
Take `Cc1ccc(S(=O)(=O)N2[C@@H](c3ccc(Br)cc3)C(C(=O)O)=C[C@H]2CC2CCCC2)cc1`: the inhibition was -2.01% (inactive).
The result for `O=C(NNS(=O)(=O)c1c(F)cc(F)c(Cl)c1F)C12CC3CC(CC(C3)C1)C2` reads 0.0785% (inactive).
The same measure for `COc1ccccc1CNC(=O)COC(=O)c1cccs1`: -1% (inactive).
Turning to `Cc1ccc(C)c(NC(=O)COC(=O)c2nn(C)c(=O)c3ccccc23)c1`, the inhibition is 0.213% (inactive).
The same measure for `O=C(Nc1ccccc1-c1nc2ccccc2[nH]c1=O)c1cccs1`: 71.9% (active).
The same measure for `O=C(COC(=O)c1ccc(F)cc1)NCC1COc2ccccc2O1` (stereo not drawn): -0.961% (inactive); for `O=C1NC[C@@H](c2ccccc2)OC(=O)[C@H](Cc2ccc(F)cc2)CC/C=C/C[C@H]1CC(=O)N(CCO)Cc1ccccc1`: -2.42% (inactive).
The same measure for `C[C@]12CC[C@H](O)CC1=CCC1C2CC[C@@]2(C)C1CC[C@@H]2NC(=O)CCC(=O)O` (stereo partly drawn): -0.89% (inactive).
`COc1ccc2sc(-c3ccc(S(C)(=O)=O)cc3)c(C#Cc3cncn3C)c2c1`: the inhibition is -0.341% (inactive).
The same measure for `COc1cc(SC)ccc1C(=O)NNC(=O)C1COc2ccccc2O1` (stereo not drawn): -1.07% (inactive).
The result for `Cc1ccc(S(=O)(=O)N2CCCCC2)cc1NC(=O)CCNC(=O)c1ccccc1` reads -0.0957% (inactive); that for `O=C(CSc1nccn1-c1cccc(F)c1)NC1CCCC1`, 0.473% (inactive); that for `COc1ccc(N=Cc2c(O)[nH]c3ccccc23)cc1OC`, 52.5% (active).
The result for `CCCc1cc(=O)[nH]c(SCC(=O)Nc2ccc(S(=O)(=O)N3CCCC3)cc2)n1` reads -1.05% (inactive).
Consider `CCc1cccc(CC)c1NC(=S)Nc1ccc2cn[nH]c2c1`, for which the inhibition was 24.8% (inactive).
For `NC(=O)Nc1ccc(C(=O)OCC(=O)NC2CCCc3ccccc32)cc1` (stereo not drawn), the inhibition is -0.0928% (inactive).
The same measure for `CN(CC(=O)NCCc1ccc(S(N)(=O)=O)cc1)CC(=O)Nc1ccc(F)c(F)c1F`: -2.4% (inactive); for `CC(OC(=O)c1c(F)cccc1F)C(=O)NCCC1=CCCCC1` (stereo not drawn): -0.382% (inactive); for `COc1ccc(S(=O)(=O)N2CCN(CC(=O)N3CCOCC3)CC2)cc1OC`: -0.603% (inactive).
The same measure for `Cc1csc2nc(COC(=O)c3cccc(N(C)C)c3)cc(=O)n12`: 0.859% (inactive); for `COc1ccc(OCC(=O)NNC(=O)C2CCC2)cc1`: -0.275% (inactive).
`Fc1ccccc1-c1cc2cc3c(cc2cn1)OCO3`: the inhibition is 1.15% (inactive).
The result for `O=C(Nc1cccc(S(=O)(=O)N2CCCCC2)c1)c1cncc(Br)c1` reads -0.246% (inactive); that for `O=C(COC(=O)c1ccc2c(c1)OCCO2)NCc1ccccc1Cl`, 0.627% (inactive); that for `Cc1onc(-c2c(F)cccc2Cl)c1C(=O)OCC(=O)N1C(C)CCCC1C` (stereo not drawn), -0.377% (inactive).
The result for `COc1ccc2[nH]c(C(=O)N/N=C/c3cc(OC)c(OC)c(OC)c3)cc2c1` reads 2.65% (inactive); that for `C=CC[C@H](CC(=O)N(CCO)Cc1ccccc1)C(=O)N[C@@H](COC(=O)[C@@H](CC=C)Cc1ccc(F)cc1)Cc1ccccc1`, -2.76% (inactive); that for `CC1(c2ccccc2)NC(=O)N(CC(=O)N2CC(=O)Nc3ccccc32)C1=O` (stereo not drawn), -2.96% (inactive).
In the case of `O=C(c1ccc(S(=O)(=O)NCc2ccco2)cc1)N1CCN(c2ccccc2)CC1`, the inhibition is -0.564% (inactive).
The same measure for `Cc1csc(=O)n1CC(=O)Nc1ccc(S(C)(=O)=O)cc1`: -0.384% (inactive); for `COc1cc(C=NNC(=O)c2cccnc2)ccc1OC(=O)c1ccccc1F`: -0.897% (inactive); for `CN=c1scc(-c2cc(OC)ccc2OC)n1/N=C/c1c(C)[nH]c2ccccc12`: -0.488% (inactive).
The same measure for `CC(C)C[C@H](CO)Nc1nc(N(C)c2cccc(Cl)c2)c2ncn(C(C)C)c2n1`: -0.739% (inactive); for `COc1cccc(NC(=O)COc2cccnc2[N+](=O)[O-])c1`: -0.0978% (inactive).
The same measure for `C[C@H](NS(=O)(=O)c1ccc(Cl)cc1)C(=O)OCC(=O)N1CCOCC1`: -1.2% (inactive); for `COc1ccc(Cl)cc1NC(=O)COC(=O)c1ccc(Br)o1`: -0.284% (inactive).
As for `CCOC(=O)COc1cc(OCC(=O)OCC)c2c(=O)cc(-c3ccccc3)oc2c1`, the inhibition is -0.944% (inactive).
The result for `COc1ccc(C2=Nn3c(nnc3-c3ccccc3OC)SC2)cc1OC1CCCC1` reads 0.928% (inactive).
The result for `COC(=O)[C@]1(CC(C)C)N[C@H](c2ccc(SC3CCCCC3)cc2)[C@@H]2C(=O)N(C)C(=O)[C@@H]21` reads -0.318% (inactive); that for `Cc1ccc(C(=O)Nc2ccccc2-c2ccccc2)cc1S(=O)(=O)Nc1ccccc1`, -1.82% (inactive); that for `Cc1ccccc1SCC(=O)OCC(=O)N1CC(=O)Nc2ccccc21`, -0.869% (inactive).
Consider `O=C1OC[C@@H]2CCCN2C(=O)[C@H](CC(=O)N(CCO)Cc2ccccc2)C/C=C\CC[C@@H]1Cc1ccc(F)cc1`, for which the inhibition was -0.762% (inactive).
Consider `Cc1cc(C)nc(N/N=C/c2ccc([N+](=O)[O-])o2)n1`, for which the inhibition was 0.179% (inactive).
Consider `Cc1ccc2c(c1)NC(=O)[C@@]1(C)[C@@H](c3ccccc3)[C@H]3COc4ccc(Cl)cc4[C@@H]3N1C2=O`, for which the inhibition is -0.222% (inactive).
The same measure for `CC(NC(=O)COC(=O)CCC(=O)c1ccc(Cl)cc1)c1ccccc1` (stereo not drawn): 0.0433% (inactive); for `O=C(CN1C(=O)NC2(CCCCCC2)C1=O)Nc1ccc([N+](=O)[O-])cc1`: -2.25% (inactive).
`COc1cc(/C=N/NC(=O)Cc2ccccc2)cc(OC)c1OC`: the inhibition was -2.17% (inactive).
The same measure for `O=S(=O)(Nc1ncnc2sccc12)c1cccc(F)c1`: -0.694% (inactive); for `CCN(C[C@H]1N[C@@](Cc2ccccc2)(C(=O)OC)[C@H]2C(=O)N(Cc3ccccc3)C(=O)[C@@H]12)C(=O)c1ccc(C)cc1`: -0.0719% (inactive).
The same measure for `COc1cc(C(=O)NC2CCN(C)CC2)ccc1Nc1ncc2c(n1)N(C1CCC(O)CC1)CCC(=O)N2C` (stereo not drawn): 54.5% (active).
The result for `CC(C)CC1NC(=O)c2cc(Cl)ccc2-n2c1nc1ccccc1c2=O` (stereo not drawn) reads -0.406% (inactive).
